Measured values taken from PubChem BioAssay (NCATS).
Records with an inconclusive call do not appear. A call without a number means that no potency is given here. Active and inactive are the calls of the source. Calls follow the shape of the dose curve; as a rule, active = well fitted inhibition curve with a large enough effect; inconclusive = small, poorly fitted or top-dose-only effect; inactive = no such curve, though single readings can be large or run the other way.

Assay: Primary qHTS for inhibitors of nuclear receptor binding SET domain protein 2 (NSD2) in an RCH-ACV wild type WT cells (2C) (AID 1645877); also: nearly all actives have a fitted effect of over 70% in size
Conditions: RCH-ACV (leukaemia line) NSD2 WT (2C) viability, CellTiter-Glo, 72 h; series mostly up to 44.9 µM
Potency is read from the fitted curve at half-maximal effect.

| Compound | Potency | activity change, negative = cell killing | outcome |
| --- | --- | --- | --- |
| COc1c2c(c(C)c3c1C(=O)OC3)OC1(C)CC(O)C3(O)C(C)(C)OC(=O)CCC3(C)C1C2 (centres undefined) | inactive |  |  |
| C=C1C[C@@]23CC[C@@H]4[C@](C)(C(=O)O)CCC[C@@]4(C)C2=CC[C@H]1C3 | inactive |  |  |
| C/C=C/C=C/C=C/C(=O)O[C@@H]1[C@@H](OC)C2=C(C(=O)N(C(C)C(=O)O)C2)[C@@]2(C)CCCC(C)(C)[C@H]12 (some centres undefined) | inactive |  |  |
| COC12CC3C(C(C)C1=CC(=O)O2)C(O)C(OC(C)=O)C1C(C)(C)C(OC(C)=O)CCC31C (centres undefined) | inactive |  |  |
| C[C@@H]1C(=O)O[C@H]2CC34[C@H]5C[C@@H](C(C)(C)C)C36[C@@H](OC(=O)[C@@H]6O)O[C@@]4(C(=O)O5)[C@]21O (some centres undefined) | inactive |  |  |
| COC1=CC(=O)O[C@@H](CCc2ccccc2)[C@@H]1O | inactive |  |  |
| CC(=O)O[C@H]1CC[C@@]2(CI)C(=CC[C@@H]3[C@@H]2CC[C@]2(C)[C@@H]([C@H](C)CCCC(C)C)CC[C@@H]32)C1 |  | -14% [at 9.23 µM] (inactive) |  |
| C[C@]1(O)CC[C@@H]2C(C(=O)O)=CO[C@@H](O[C@@H]3O[C@H](COC(=O)c4ccc(O)cc4)[C@@H](O)[C@H](O)[C@H]3O)[C@@H]21 | inactive |  |  |
| COc1cc2c(cc1O)C1(Cc3ccc4c(c3C1=O)OCO4)N(C)CC2 (centres undefined) | inactive |  |  |
| C=C1C(=O)O[C@H]2[C@H]1[C@@H](OC(=O)C(C)CO)C[C@@]1(C)[C@H](O)CCC(=O)[C@H]21 (some centres undefined) | inactive |  |  |
| CC1CCC2C(C)(C)C(O)CCC2(C)C12Cc1c(O)cc3c(c1O2)CN(C(CCC(N)=O)C(=O)O)C3=O (centres undefined) | inactive |  |  |
| CC1CCC2C(C)(C)C(O)CCC2(C)C12Cc1c(O)cc3c(c1O2)C(N)=NC3 (centres undefined) | inactive |  |  |
| O=C(/C=C/c1ccc(O)cc1)OC[C@H]1O[C@@H](OC(=O)/C=C/c2ccccc2)[C@H](O)[C@@H](O)[C@@H]1O | inactive |  |  |
| CC1=C2[C@@H]([C@H](C)CC[C@H]2/C=C(\C)C(=O)O)[C@H](O)C1 | inactive |  |  |
| COC1CCCC/C(C)=C/C2C=C(C)C(C)C3C(CC(C)C)NC(=O)C23C(=O)C1 (centres undefined) | inactive |  |  |
| C=C(C(=O)O)C1CCC(C)C2CCC(=O)OC2(C)C1 (centres undefined) | inactive |  |  |
| CC1=C2C(=O)C=C(CO)[C@@H]2[C@H]2OC(=O)[C@H](C)[C@@H]2[C@@H](O)C1 | inactive |  |  |
| CCC(C)C(=O)O[C@@H]1[C@@H](O)[C@@H](O[C@H]2O[C@H](CO)[C@@H](O)[C@H](O)[C@H]2O)O[C@H](CO)[C@H]1O (some centres undefined) | inactive |  |  |
| CC1(C)O[C@@H]2C[C@H]3[C@@H]4CCC5=CC(=O)C=C[C@]5(C)[C@H]4[C@@H](O)C[C@]3(C)[C@]2(C(=O)CO)O1 | 46.8 nM (active) |  |  |
| O=C(/C=C/c1ccccc1)OCC1=CC[C@@H]2C(C(=O)O)=CO[C@@H](O[C@@H]3O[C@H](CO)[C@@H](O)[C@H](O)[C@H]3O)[C@H]12 | inactive |  |  |

| Compound | Potency | activity change, negative = cell killing | outcome |
| --- | --- | --- | --- |
| C=CCc1ccc(O[C@@H]2O[C@H](CO)[C@@H](O)[C@H](O)[C@H]2O)c(OC)c1 | inactive |  |  |
| COc1ccccc1CC(C(=O)O)N(C)C(=O)c1ccccc1 (centres undefined) | inactive |  |  |
| CC(C)=CCc1ccc(Oc2c(O)cc(C)cc2CO)c(C(=O)O)c1O | inactive |  |  |
| CC1=C(CC(=O)O)c2cc(F)ccc2C1=Cc1ccc(S(C)(=O)=O)cc1 | inactive |  |  |
| CC1(C)C[C@H]2C3=CCC4[C@@]5(C)CC[C@H](O[C@H]6O[C@H](C(=O)O)[C@@H](O)[C@H](O)[C@H]6O[C@H]6O[C@H](CO)[C@@H](O)[C@H](O)[C@H]6O[C@@H]6O[C@H](CO)[C@@H](O)[C@H](O)[C@H]6O)[C@](C)(CO)C5CC[C@@]4(C)[C@]3(C)CC[C@@]2(C)[C@H](O[C@@H]2OC[C@H](O)[C@H](OC3O[C@H](CO)[C@@H](O)[C@H](O)[C@H]3O)[C@H]2O)[C@@H]1O (some centres undefined) |  |  | inactive [at 9.23 µM] |
| OCC1=CC[C@@H]2C=CO[C@@H](O[C@@H]3O[C@H](CO)[C@@H](O)[C@H](O)[C@H]3O)[C@H]12 | inactive |  |  |
| C=C1C(=O)OC2CC(C)=C(C(C)CCCO[C@@H]3O[C@H](CO)[C@@H](O)[C@H](O)[C@H]3O)C(O)C12 (some centres undefined) | inactive |  |  |
| COc1ccc(C[C@H](N)C(=O)N[C@H]2[C@@H](O)[C@H](n3cnc4c(N(C)C)ncnc43)O[C@@H]2CO)cc1 | 258 nM (active) |  |  |
| NC(=O)c1cccc(-c2cc(O)cc(OC(=O)NC3CCCCC3)c2)c1 | inactive |  |  |
| COC1CC(=O)CCC(C)OC(=O)CC1O (centres undefined) | inactive |  |  |
| C[C@@H]1O[C@@H](O[C@H]2[C@H](O[C@H]3[C@H](O[C@H]4CC[C@@]5(CO)C(CC[C@]6(C)C5CC=C5C7CC(C)(C)C[C@@H](O)[C@]7(C)CC[C@]56C)C4(C)C)O[C@H](C(=O)O)[C@@H](O)[C@@H]3O)OC[C@@H](O)[C@@H]2O)[C@H](O)[C@H](O)[C@H]1O (some centres undefined) |  | -8.5% [at 9.23 µM] (inactive) |  |
| CC1CCC2C(C)(C)CC(C)(CO)C2(O)C1C(=O)O (centres undefined) | inactive |  |  |
| CCC(C)/C=C(C)/C=C/C1=CC2=C(Cl)C(=O)C(C)(OC(C)=O)C(=O)C2=CN1C1CCCCN(C(CCC(N)=O)C(=O)O)C1=O (centres undefined) | inactive |  |  |
| C=C1CC[C@@H]2[C@](C)(CO[C@@H]3O[C@H](CO)[C@@H](O)[C@H](O)[C@H]3O)CCC[C@@]2(C)[C@@H]1CCC1=CCOC1=O | inactive |  |  |
| N#Cc1ccnc(N2C(=O)CC[C@H]2C(=O)N(c2cncc(F)c2)[C@H](C(=O)NC2CC(F)(F)C2)c2ccccc2Cl)c1 | inactive |  |  |
| C=CC(C)(O)CC/C=C(\C)C(=O)OCC1OC(OC2CCC3(C)C(CCC4(C)C3CC=C3C5CC(C)(C)C(O)CC5(C(=O)O)CCC34C)C2(C)C)C(O)C(OC2OC(CO)C(O)C(OC3OC(CO)C(O)C(OC4OC(COC5OC(CO)C(O)C(O)C5O)C(O)C(O)C4O)C3O)C2O)C1O (centres undefined) |  | 4.93% [at 9.23 µM] (inactive) |  |
| CC(C)=CC/C=C(/C)[C@H]1CC[C@]2(C)[C@@H]1[C@H](O)CC1[C@@]3(C)CC[C@H](O)C(C)(C)[C@@H]3[C@@H](O[C@@H]3O[C@H](CO)[C@@H](O)[C@H](O)[C@H]3O[C@@H]3O[C@@H](C)[C@H](O)[C@@H](O)[C@H]3O)C[C@]12C (some centres undefined) | inactive |  |  |
| Cn1ccnc1CCOC(c1cc2nccc(C(=O)O)c2[nH]1)c1ccccc1Cl (centres undefined) | inactive |  |  |
| C=C1CCC2C(C)(C)C(O)CCC2(C)C1CCC(C)CCOC(=O)CCC(=O)O (centres undefined) | inactive |  |  |
